The whole screen tested about 400,000 compounds, of which about 5,500 (1.4%) were called active. Entries that show only a call come without a potency. Not shown: some 9% with an inconclusive outcome. This is one part of a sample in which actives are shown more often than they occur. Calls follow the shape of the dose curve; as a rule, active = well fitted cell-killing curve with a large enough effect; inconclusive = small, poorly fitted or top-dose-only effect, or effect the other way; inactive = flat fitted curve, though single readings scatter.
Assay: qHTS assay for MDR1-selective chemotherapeutics: Primary screen using the parental adenocarcinoma cell KB-3-1; also: nearly all actives have a fitted effect of over 60% in size
Details: KB-3-1 viability, CellTiter-Glo ATP luminescence, 72 h; series mostly up to 46.1 µM
In short: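 KB-3-1 parental drug-naive adenocarcinoma cells in DMEM/10% FBS, incubated 72 h at 37 C with pin-transferred compounds across a concentration series. Viability by CellTiter-Glo luminescence; concentration-response curves fitted after normalization.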
In the case of `Cc1cc2n(n1)C(c1cc(C(C)(C)C)c(O)cc1O)Nc1ccccc1-2` (stereo unspecified), the Potency is reported as “inactive”. In the case of `CC(=O)Nc1ccc(S(=O)(=O)N2CCN(c3ccccc3)CC2)cc1`, the Potency is reported as “inactive”. For `CC1(C)Cc2ccccc2-c2c[nH]c(=O)n21`, the Potency was “inactive”. With `COc1ccccc1Cn1c(CO)nc2ccccc21` the Potency was “inactive”. In the case of `CCOc1ccc(CNCc2c(C(=O)O)c(C)n(Cc3cccc(OC)c3)c2C)cc1OC`, the Potency is reported as “inactive”. With `Cc1ccc(C(=O)Nc2ccc3[nH]c(=O)c(=O)[nH]c3c2)cc1` the Potency was “inactive”. In the case of `O=C(c1ccc(Cl)cc1)n1nc(-c2cccnc2)nc1NCc1ccc(F)cc1`, the Potency is reported as “inactive”. With `CCn1c(C)c(C)c2cc(C(=O)N3CCN(c4cccc(C)c4C)CC3)ccc21` the Potency was “inactive”. With `CC1=C(C(=O)Nc2ccccc2)C(c2ccc(C)cc2)n2nc(SCc3ccccc3C)nc2N1` (stereo unspecified) the Potency was “inactive”. In the case of `NC(=O)C1CCN(c2ncc(-c3ccc(Cl)cc3)s2)CC1`, the Potency is reported as “inactive”. In the case of `Cc1ccc(F)cc1NC(=O)CCSc1nc(-c2ccco2)cc(C(F)(F)F)n1`, the Potency is reported as “inactive”. With `COc1cccc2c1C(=O)c1c(O)c3c(c(O)c1C2=O)CC(O)(C(C)=NNC(=O)c1ccc(Cl)c(Cl)c1)CC3OC1CC(N)C(O)C(C)O1` (stereo unspecified) the Potency was 2.06 µM (active). For `COc1cccc(-c2cnc3c(NC(C)=O)cc(-c4cc(F)ccc4OC)cn23)c1`, the Potency was 16.4 µM (active). For `Cc1ccc(C)c(Cn2c(C)c(CNCc3ccc(F)cc3)c(C(=O)O)c2C)c1`, the Potency was “inactive”. In the case of `CCOc1ccc(-n2c(O)c(/C=N/Nc3nc(C)cc(C)n3)c3ccccc3c2=O)cc1`, the Potency is reported as 20.6 µM (active). In the case of `COc1cc(C(=O)Nc2ccc(-n3c(C)nc4ccccc4c3=O)cc2)cc(OC)c1OC`, the Potency is reported as “inactive”. With `Cc1ccc(Cc2nc3ccccc3nc2SCC(=O)Nc2cccc(C(F)(F)F)c2)cc1` the Potency was “inactive”. In the case of `CS(=O)c1ccc(/C=C2\C=Cc3ccccc32)cc1` (stereo unspecified), the Potency is reported as “inactive”. For `COc1ccc(C2C(C(C)=O)=C(O)C(=O)N2CCc2c[nH]c3ccccc23)cc1` (stereo unspecified), the Potency was “inactive”. For `COc1ccc(CN2CCOC2=O)cc1OC`, the Potency was “inactive”. For `Clc1ccc2nc(-c3ccccc3)nc(C(Cl)Cl)c2c1`, the Potency was 3.26 µM (active). In the case of `O=C(Cn1ncc(N2CCCC2)c(Br)c1=O)c1ccc(Cl)cc1`, the Potency is reported as “inactive”. For `Cc1ccc(S(=O)(=O)CCC(=O)OCC(=O)N(C)Cc2ccccc2)cc1`, the Potency was “inactive”. With `COc1cc2c(cc1OC)CN(C(=O)c1cc(=O)c3ccccc3o1)CC2` the Potency was 2.91 µM (active). In the case of `O=C(NCc1cccnc1)C(=O)NCC(c1cccnc1)N1CCN(c2ccccc2)CC1` (stereo unspecified), the Potency is reported as “inactive”. For `COc1ccc(CCNS(=O)(=O)c2ccc(C(=O)NCc3ccco3)cc2)cc1OC`, the Potency was “inactive”. For `Cc1cc(C)cc(NC(=O)CCS(=O)(=O)c2cc3c4c(c2)CCN4C(=O)CC3)c1`, the Potency was “inactive”. For `Cc1nn(CC(=O)O)c(=O)c2cc3cc(F)ccc3n12`, the Potency was “inactive”. For `Cc1onc(-c2ccccc2Cl)c1C(=O)OCc1nnc(-c2ccccc2)o1`, the Potency was “inactive”. For `Cc1ccc2nc(CNC(=O)c3ccccc3)[nH]c2c1`, the Potency was “inactive”. With `COc1cc2ccccc2cc1C(=O)Nc1cccc(-c2nc3ccccc3o2)c1` the Potency was “inactive”. With `Cc1ccc(-c2cc(C(=O)N/N=C/C=C/c3ccccc3)n[nH]2)o1` the Potency was “inactive”. In the case of `CN(C)c1ccc(/C=C/c2c3ccccc3nc3ccccc23)cc1`, the Potency is reported as “inactive”. For `O=c1c2ccccc2n(Cc2cccc(Cl)c2)c(=O)n1Cc1ccccc1`, the Potency was “inactive”. For `CCOC(=O)N1CCN(C(=O)COCc2cc(-c3ccc4c(c3)OCO4)on2)CC1`, the Potency was “inactive”. With `Cc1ccc(CN2CCC(CNC(=O)c3cnn(-c4ccc(C)cc4)c3C3CCN(C(=O)OC(C)(C)C)CC3)CC2)cc1` the Potency was 16.4 µM (active). In the case of `CCn1c(=O)c(=O)n(CC)c2cc(S(=O)(=O)N3CCc4ccccc43)ccc21`, the Potency is reported as 20.6 µM (active). In the case of `CCc1cccc(C)c1NS(=O)(=O)c1cc(Br)cnc1N`, the Potency is reported as “inactive”. For `CC1(C)N=C(N)NC(Nc2ccc(Cl)cc2)=N1`, the Potency was “inactive”. With `CC(C)CC(COCc1ccc(Cl)cc1)N1CCN(C(=O)c2ccc(C(F)(F)F)cc2)CCC1=O` (stereo unspecified) the Potency was 18.4 µM (active). In the case of `CCN(CCCNC(=O)c1cc2c(=O)n(CC)c3ccccc3c2s1)Cc1ccccc1`, the Potency is reported as “inactive”. With `CCOC(=O)c1ccccc1NC(=O)CCc1c(C)nc2c(c1C)c(=O)n(C)c(=O)n2C` the Potency was “inactive”. In the case of `CCOc1ccc(Br)cc1S(=O)(=O)N1CCC(C(=O)O)CC1`, the Potency is reported as “inactive”. In the case of `CN(C)c1ccc(CSc2ccccc2)cc1`, the Potency is reported as “inactive”. With `CC1CCN(C(=O)c2cccc(S(=O)(=O)N3CCCc4ccccc43)c2)CC1` the Potency was “inactive”. With `CC(=O)c1cc(-c2ccccc2)[nH]c1N1CCCC1` the Potency was “inactive”. With `Cc1ccc(NC(=O)c2cc(S(=O)(=O)NCCC3=CCCCC3)ccc2F)cc1C` the Potency was 16.4 µM (active). For `CCOC(=O)CCP(=O)(O)C(O)(c1ccccc1)c1ccccc1`, the Potency was “inactive”. For `O=C(CCc1ccccc1)NCc1ccc2c(c1)CCN2C(=O)c1ccccc1`, the Potency was “inactive”. For `CCN(Cc1ccccc1)Cc1c(O)ccc2c(=O)c(-c3ccc(Cl)cc3Cl)coc12`, the Potency was “inactive”. With `CCOc1ccc(C(=O)c2cn(Cc3ccccc3OC)c3ccc(F)cc3c2=O)cc1` the Potency was “inactive”. In the case of `CCOC(=O)C1CCN(c2csc3ccc(C)cc3c2=O)CC1`, the Potency is reported as “inactive”. In the case of `COc1cc(NS(=O)(=O)c2ccc3ccccc3c2)c2ncccc2c1`, the Potency is reported as 6.51 µM (active). For `COCCNC(=O)c1ccc2c(c1)N=C(C)c1cc(C)ccc1S2`, the Potency was 0.651 µM (active). With `COc1ccccc1NC(=O)CN1C(=O)c2ccccc2Sc2ccc(C(=O)N3CCCC3)cc21` the Potency was “inactive”. With `C=CCn1nc(C(=O)OCC)cc1-c1sc(NC(=O)c2ccccc2)nc1C` the Potency was “inactive”. With `CCOc1ccc(CCNC(=O)c2ccc3c(c2)sc2nc(-c4ccc(F)cc4)cn23)cc1OCC` the Potency was “inactive”. With `CCN(CC)CCCC(C)Nc1ccnc2cc(Cl)ccc12` (stereo unspecified) the Potency was 10.3 µM (active). With `COc1ccccc1/C=C/C=N/n1c(-c2ccc(Cl)cc2Cl)n[nH]c1=S` the Potency was “inactive”. With `COc1cccc(C(=O)NC2(C(F)(F)F)C(=O)Nc3c2c(=O)[nH]c(=O)n3-c2ccc(C)cc2)c1` (stereo unspecified) the Potency was “inactive”. For `CCOC(=O)c1ccc(NC(=O)Cn2cc(S(=O)(=O)Cc3ccccc3F)c3ccccc32)cc1`, the Potency was “inactive”. In the case of `Cc1cc(C)c(NC(=O)c2cc3sc(Cl)cc3n2C)c(C)c1`, the Potency is reported as “inactive”. In the case of `CC(=O)c1ccc(Oc2cc(C)nc(-n3nc(C)cc3C)n2)cc1`, the Potency is reported as 0.651 µM (active). In the case of `Cc1ccc(C(=O)N2CCCC(c3ccccc3)=N2)cc1`, the Potency is reported as “inactive”. With `CCCOc1ccccc1C1CC(=O)Nc2cc3c(cc21)OCO3` (stereo unspecified) the Potency was 2.59 µM (active). With `O=c1cc(-c2ccccc2)[nH]c2cc(F)ccc12` the Potency was 1.64 µM (active). In the case of `Cc1cc(-c2ccc(S(=O)(=O)N3CCc4ccccc4C3)s2)on1`, the Potency is reported as “inactive”. With `NS(=O)(=O)c1ccc2nc(NC(=O)COc3ccccc3)sc2c1` the Potency was “inactive”. In the case of `CCCOc1ccc(NC(=O)CC2C(=O)N(C)C(=S)N2Cc2ccc3c(c2)OCO3)cc1` (stereo unspecified), the Potency is reported as 18.4 µM (active). For `COc1cccc(C(c2c(O)cc(C)n(Cc3ccco3)c2=O)N2CCN(c3ccccc3)CC2)c1` (stereo unspecified), the Potency was “inactive”. For `Cc1cccc(-n2ccnc2SCC(=O)Nc2cccc3ccccc23)c1C`, the Potency was “inactive”. In the case of `COc1ccccc1NC(=O)c1cc(C2CC2)nc2c1c(C)nn2-c1ccc(C)cc1`, the Potency is reported as “inactive”. In the case of `O=C(NCc1ccc2c(c1)OCO2)c1cc([N+](=O)[O-])ccc1N1CCOCC1`, the Potency is reported as 5.17 µM (active). For `CCN(CC)CCNc1ncnc2c1cnn2-c1cc(Cl)ccc1C`, the Potency was “inactive”. For `COc1cc(NC(=O)c2ccccc2)c(OC)cc1NC(=O)Cc1ccccc1`, the Potency was “inactive”. For `O=C(c1cc(Cl)cc(Cl)c1)N1CCC(=O)N(C(COCc2ccccc2)Cc2ccccc2)CC1` (stereo unspecified), the Potency was “inactive”. For `CCCc1c(-c2ccccc2F)ncn1Cc1ccccc1OC`, the Potency was 20.6 µM (active). For `CCOC(=O)c1cc2ccccc2n1CC(=O)c1ccccc1`, the Potency was “inactive”. For `O=C(CC(O)(C(F)(F)F)C(F)(F)F)Nc1ccc(Cl)c(Cl)c1`, the Potency was 5.17 µM (active). In the case of `CCCC1=Nc2cc(C(=O)NCc3ccco3)ccc2Sc2ccccc21`, the Potency is reported as 5.8 µM (active). In the case of `Cc1cc(C)cc(-n2ccnc2SCC(=O)Nc2nc3ccccc3s2)c1`, the Potency is reported as “inactive”. In the case of `Cc1cccc(NC(=O)CCn2c(=O)oc3ccccc32)c1`, the Potency is reported as “inactive”. In the case of `COc1ccc(S(=O)(=O)NCc2cccn2Cc2cccc(C)c2)cc1`, the Potency is reported as “inactive”. In the case of `CC(C)Sc1oc(-c2cccs2)nc1S(=O)(=O)c1ccc(Cl)cc1`, the Potency is reported as “inactive”. For `CC(=O)Nc1ccc(Nc2c3ccccc3nc3ccccc23)cc1`, the Potency was 4.61 µM (active). For `COc1cc(OC)c(C2C=C(C(=O)O)Nc3ncnn32)cc1OC` (stereo unspecified), the Potency was “inactive”. For `C[C@H]1CN(c2ccc(Br)cc2)C(=O)[C@@H]1CC(=O)Nc1ccc(Br)cc1`, the Potency was “inactive”. For `O=C(O)COc1ccc(/C=N/O)cc1Br`, the Potency was “inactive”. For `O=C(Nc1ccc2c(c1)CCC2)c1cccc(S(=O)(=O)N2CCN(c3ccc(F)cc3)CC2)c1`, the Potency was “inactive”. For `COc1ccc(-c2c(C)nn3c(N4CCC(C(=O)NCCC(C)C)CC4)cc(C)nc23)cc1OC`, the Potency was “inactive”. For `Cn1ccc(=NC=C(C#N)C#N)c2ccccc21`, the Potency was “inactive”. For `Cn1c(=O)c2c(nc(SCC(=O)Nc3ccc(F)cc3)n2Cc2ccc(Cl)cc2)n(C)c1=O`, the Potency was “inactive”. In the case of `COc1cccc(NC(=O)Nc2ccc3c(c2)N(C)C(=O)c2ccccc2S3)c1`, the Potency is reported as “inactive”. With `CC1(C(=O)NS(=O)(=O)c2ccccc2)CCN1C(=O)C/C=C/c1ccccc1` (stereo unspecified) the Potency was “inactive”. For `Cc1c(Cl)cccc1-c1ccc(CNCCCSc2nnnn2C)o1`, the Potency was “inactive”. In the case of `CCOC(=O)N1CCN(S(=O)(=O)c2ccc(Br)cc2)CC1`, the Potency is reported as “inactive”.

From PubChem BioAssay AID1347075 (National Center for Advancing Translational Sciences (NCATS), 2019)
Potency is read from the fitted curve at half-maximal effect.
